Experimental data taken from PubChem BioAssay.
Active and inactive are the calls of the source.

Tests used:
Albumin (Bos taurus) = Albumin (Bos taurus) (UniProt P02769); experiment: bovine serum albumin binders on microarray, profiling panel, artefact control for SMM control protein annotation, biochemical, small-molecule microarray, Alexa647 label, 635/667 nm fluorescence (AID 1118); settings: BSA-A647 binding, fluorescence 635 nm, higher = more signal;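 further: score merges 667 nm emission intensity and signal-to-noise per printed compound spot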
Sequence of Albumin (Bos taurus) (P02769 whole entry, looked up): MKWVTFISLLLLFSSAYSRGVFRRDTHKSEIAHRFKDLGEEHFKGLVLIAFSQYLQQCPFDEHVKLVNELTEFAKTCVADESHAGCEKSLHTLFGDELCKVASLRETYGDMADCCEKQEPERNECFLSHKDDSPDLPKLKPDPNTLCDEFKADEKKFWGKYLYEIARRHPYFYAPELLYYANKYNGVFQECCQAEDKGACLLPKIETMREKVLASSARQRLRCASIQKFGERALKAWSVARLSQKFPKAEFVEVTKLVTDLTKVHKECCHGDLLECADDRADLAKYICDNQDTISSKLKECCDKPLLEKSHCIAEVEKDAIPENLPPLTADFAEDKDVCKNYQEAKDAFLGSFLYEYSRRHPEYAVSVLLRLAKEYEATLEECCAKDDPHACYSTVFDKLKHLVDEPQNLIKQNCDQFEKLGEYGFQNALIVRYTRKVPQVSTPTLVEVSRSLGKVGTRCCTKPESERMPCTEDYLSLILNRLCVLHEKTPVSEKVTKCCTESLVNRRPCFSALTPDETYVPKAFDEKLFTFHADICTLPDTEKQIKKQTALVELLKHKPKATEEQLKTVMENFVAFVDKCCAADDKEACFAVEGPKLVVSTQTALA

[1] = small-molecule microarray binders of probe aXIP, primary screen, biochemical, NeuroSMM set, 635/667 nm fluorescence (AID 1119); settings: higher = more signal, called active from +8 up or from −8 down;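 further: probe is the protein aXip251-270 applied at 1 µg/mL to compound-printed slides; binding of probe to printed compounds measured as 667 nm fluorescence plus signal to noise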
[2] = small-molecule binders of probe aNOTCH3, primary screen, biochemical, small-molecule microarray, 635/667 nm fluorescence (AID 1120); settings: higher = more signal;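 further: probe is a biotin-tagged antibody raised against NOTCH3 rather than NOTCH3 protein; score merges spot fluorescence near 667 nm with spot signal to noise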
[3] = small-molecule binders of probe aNOTCH2, primary screen, biochemical, small-molecule microarray, 635/667 nm fluorescence (AID 1121); settings: higher = more signal;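 further: score merges feature fluorescence read at 667 nm with its signal to noise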
[4] = target: Carbonic anhydrase 2 (Homo sapiens) (UniProt P00918); experiment: CAII small-molecule binders, profiling panel, biochemical, small-molecule microarray, Alexa647-labelled CAII (AID 1122); settings: CAII-A647 binding fluorescence, higher = more signal
[5] = COS7 lysate on small-molecule microarray, probe aHis, 635 nm (AID 1123); settings: COS7 cell lysate, fluorescence, higher = more signal;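 further: z-score combines 667nm fluorescence intensity with signal-to-noise per printed compound spot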
[6] = compound binding in COS7 lysate, probe aLAP1, primary screen, cell lysate, small-molecule microarray (AID 1124); settings: probe aLAP1, fluorescence, higher = more signal;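 further: lysate comes from COS7 cells expressing LAP1 and is applied at 0.3 µg/mL; score merges spot fluorescence near 667 nm with signal-to-noise over triplicate slides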
Sam68 (KHDRBS1) = experiment: Sam68 small-molecule binders, primary screen, biochemical, small-molecule microarray, 635 nm fluorescence (AID 1125); settings: small-molecule microarray binding, higher = more signal;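 further: score merges 667 nm channel intensity with signal to noise over triplicate slides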
[7] = system: Chordin-like protein 2 (CHRDL2); experiment: CHRDL2 small-molecule binders, primary screen, biochemical, small-molecule microarray, 635 nm fluorescence (AID 1126); settings: small-molecule microarray binding, fluorescence 635 nm; higher = more signal;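 further: printed compound slides probed with Chrdl2 protein at 4 µg/mL for 1 h at 4 C; score merges 667 nm emission intensity with signal to noise over three replicate slides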
[8] = target: Concanavalin-A (Canavalia ensiformis) (UniProt P02866); experiment: ConA small-molecule binders, primary screen, artefact control for SMM control protein annotation, biochemical, small-molecule microarray, Alexa647 label, 635 nm (AID 1127); settings: ConA-A647 binding fluorescence, higher = more signal;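 further: z combines 667 nm emission intensity with signal-to-noise across three replicate slides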
Sequence of Concanavalin-A (Canavalia ensiformis) (P02866 whole entry, looked up): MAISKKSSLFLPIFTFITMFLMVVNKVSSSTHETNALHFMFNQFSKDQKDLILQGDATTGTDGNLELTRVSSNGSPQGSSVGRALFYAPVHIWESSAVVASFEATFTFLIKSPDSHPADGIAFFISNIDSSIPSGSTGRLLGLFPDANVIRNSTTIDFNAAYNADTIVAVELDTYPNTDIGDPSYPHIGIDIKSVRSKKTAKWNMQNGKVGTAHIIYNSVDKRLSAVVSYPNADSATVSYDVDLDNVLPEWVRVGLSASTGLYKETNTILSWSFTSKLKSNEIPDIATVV

[9] = anti-His antibody binders, primary screen, artefact control for SMM control protein annotation, biochemical, small-molecule microarray, 635 nm fluorescence (AID 1128); settings: anti-His Alexa647 antibody binding, higher = more signal;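 further: score merges feature fluorescence with signal-to-noise for each printed compound spot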
[10] = system: Human papillomavirus type 1a E7 protein (residues 1-88); experiment: HPV1a E7 small-molecule binders, primary screen, biochemical, small-molecule microarray, residues 1-88, 635 nm (AID 1129); settings: small-molecule microarray binding, fluorescence 635 nm; higher = more signal
[11] = target: Focal adhesion kinase 1 (Homo sapiens) (UniProt Q05397); experiment: small-molecule microarray binders of FAK, primary screen, biochemical, 635/667 nm fluorescence, BSA, DTT (AID 1130); settings: PTK2 binding, 635 nm fluorescence, higher = more signal;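 further: composite of spot emission at 667 nm and signal to noise over triplicate slides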
Sequence of Focal adhesion kinase 1 (Homo sapiens) (Q05397 whole entry, looked up): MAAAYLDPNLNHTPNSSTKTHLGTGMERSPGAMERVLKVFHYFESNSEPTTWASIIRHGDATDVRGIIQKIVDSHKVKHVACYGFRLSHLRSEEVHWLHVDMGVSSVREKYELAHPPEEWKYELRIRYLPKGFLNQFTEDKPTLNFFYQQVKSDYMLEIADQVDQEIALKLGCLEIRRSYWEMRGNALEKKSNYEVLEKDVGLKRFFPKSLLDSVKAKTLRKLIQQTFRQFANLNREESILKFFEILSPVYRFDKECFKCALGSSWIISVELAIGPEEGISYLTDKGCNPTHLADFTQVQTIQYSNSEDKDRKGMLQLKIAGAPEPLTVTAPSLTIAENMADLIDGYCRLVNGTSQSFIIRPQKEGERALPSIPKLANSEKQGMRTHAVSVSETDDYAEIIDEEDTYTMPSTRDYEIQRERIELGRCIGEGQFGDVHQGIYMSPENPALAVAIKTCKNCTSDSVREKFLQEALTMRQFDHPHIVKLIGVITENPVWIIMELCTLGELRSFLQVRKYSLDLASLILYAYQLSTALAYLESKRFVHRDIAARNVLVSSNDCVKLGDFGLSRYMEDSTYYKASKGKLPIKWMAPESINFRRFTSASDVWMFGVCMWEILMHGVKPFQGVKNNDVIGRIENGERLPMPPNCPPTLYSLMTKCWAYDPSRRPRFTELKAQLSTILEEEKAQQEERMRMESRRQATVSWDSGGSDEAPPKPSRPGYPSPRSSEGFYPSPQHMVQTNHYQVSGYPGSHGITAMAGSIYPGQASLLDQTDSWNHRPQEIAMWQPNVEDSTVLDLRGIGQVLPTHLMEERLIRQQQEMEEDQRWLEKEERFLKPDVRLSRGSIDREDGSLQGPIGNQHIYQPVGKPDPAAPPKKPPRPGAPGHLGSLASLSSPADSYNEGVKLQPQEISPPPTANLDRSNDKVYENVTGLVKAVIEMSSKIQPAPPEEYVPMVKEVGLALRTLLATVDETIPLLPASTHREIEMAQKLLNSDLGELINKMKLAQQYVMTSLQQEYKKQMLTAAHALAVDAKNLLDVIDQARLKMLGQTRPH

[12] = system: Fibrinogen (Alexa647-labelled); experiment: fibrinogen binders on compound microarrays, profiling panel, artefact control for SMM control-protein annotation, biochemical, small-molecule microarray, 635/667 nm fluorescence (AID 1131); settings: fibrinogen-A647 binding fluorescence, higher = more signal;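 further: z-score merges 667 nm fluorescence with per-spot signal-to-noise over triplicate slides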
[13] = target: Follistatin (Homo sapiens) (UniProt P19883); experiment: follistatin binders on small-molecule microarrays, primary screen, biochemical, small-molecule microarray, 635/667 nm fluorescence (AID 1132); settings: FST binding, 635 nm fluorescence, higher = more signal
Sequence of Follistatin (Homo sapiens) (P19883 whole entry, looked up): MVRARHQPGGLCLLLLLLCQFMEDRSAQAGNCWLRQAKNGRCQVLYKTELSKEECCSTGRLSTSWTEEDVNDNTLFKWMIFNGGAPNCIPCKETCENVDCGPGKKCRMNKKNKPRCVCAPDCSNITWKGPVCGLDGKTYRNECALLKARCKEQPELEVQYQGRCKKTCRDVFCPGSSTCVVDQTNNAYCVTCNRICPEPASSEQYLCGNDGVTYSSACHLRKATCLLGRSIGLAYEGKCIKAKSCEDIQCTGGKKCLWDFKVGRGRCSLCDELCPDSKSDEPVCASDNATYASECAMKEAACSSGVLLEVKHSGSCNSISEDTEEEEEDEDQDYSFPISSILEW

[14] = target: Fibroblast growth factor 2 (Homo sapiens) (UniProt P09038); experiment: FGF2 binders on small-molecule microarrays, primary screen, biochemical, small-molecule microarray, 635/667 nm fluorescence (AID 1133); settings: small-molecule microarray binding, FGF2, fluorescence 635/667; higher = more signal
Sequence of Fibroblast growth factor 2 (Homo sapiens) (P09038 whole entry, looked up): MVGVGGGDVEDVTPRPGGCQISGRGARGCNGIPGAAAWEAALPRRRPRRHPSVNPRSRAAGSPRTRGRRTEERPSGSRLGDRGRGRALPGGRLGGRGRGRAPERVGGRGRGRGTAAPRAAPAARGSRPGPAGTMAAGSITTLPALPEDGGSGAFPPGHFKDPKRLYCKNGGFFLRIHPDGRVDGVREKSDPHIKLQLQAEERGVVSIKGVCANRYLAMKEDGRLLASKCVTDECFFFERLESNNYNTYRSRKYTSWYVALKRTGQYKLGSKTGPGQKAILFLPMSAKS

[15] = mitochondrial membrane potential change in A549 cells, profiling panel, cell-based, JC-1 fluorescence, basal, 24 h, 100 nL (AID 1138); settings: higher = more signal;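 further: A549 lung adenocarcinoma cells under basal conditions with no added stimulus; test concentration not given here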
Lefty1 = Lefty1 binders on small-molecule microarrays, primary screen, biochemical, small-molecule microarray, 635/667 nm fluorescence (AID 1139); settings: small-molecule microarray binding, fluorescence 635/667; higher = more signal
[16] = system: wheat germ agglutinin (Triticum aestivum), Alexa647-labelled; experiment: wheat germ agglutinin binders on compound microarrays, profiling panel, artefact control for SMM control-protein annotation, biochemical, small-molecule microarray, 635/667 nm fluorescence (AID 1140); settings: WGA-A647 binding, 635 nm fluorescence, higher = more signal;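 further: score merges 667 nm feature emission with signal to noise over triplicate slides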
[17] = target: Luciferin 4-monooxygenase (Photinus pyralis) (UniProt P08659); experiment: firefly luciferase enzyme inhibitors, primary screen, biochemical, luminescence, purified enzyme, 2006 set (AID 1141); settings: SteadyGlo luminescence, 30 min, higher = more signal, called active from +8 up or from −8 down;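 further: cell-free assay with purified firefly luciferase at 100 ng per well in PBS; test concentration not given here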
Sequence of Luciferin 4-monooxygenase (Photinus pyralis) (P08659 whole entry, looked up): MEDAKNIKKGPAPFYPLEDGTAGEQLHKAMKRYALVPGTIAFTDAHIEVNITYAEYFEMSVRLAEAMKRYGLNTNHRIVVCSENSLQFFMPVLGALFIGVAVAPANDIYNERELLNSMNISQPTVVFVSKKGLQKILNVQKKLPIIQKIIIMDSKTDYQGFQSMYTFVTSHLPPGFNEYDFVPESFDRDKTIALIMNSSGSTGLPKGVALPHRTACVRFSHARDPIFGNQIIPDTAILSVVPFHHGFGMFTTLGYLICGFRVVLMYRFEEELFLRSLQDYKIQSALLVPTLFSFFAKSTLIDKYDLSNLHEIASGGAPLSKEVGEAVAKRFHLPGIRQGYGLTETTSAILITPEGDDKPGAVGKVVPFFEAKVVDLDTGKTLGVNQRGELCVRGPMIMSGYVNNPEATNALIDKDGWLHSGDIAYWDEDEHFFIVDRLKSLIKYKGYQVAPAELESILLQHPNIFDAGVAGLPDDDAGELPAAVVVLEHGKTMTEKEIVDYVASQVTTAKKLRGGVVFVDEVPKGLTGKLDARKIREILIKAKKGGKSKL

Row | SMILES | composite z-score (Albumin (Bos taurus)) | composite Z-score [1] | composite z-score [2] | composite z-score [3] | composite z-score [4] | composite z-score [5] | composite z-score [6] | composite z-score (Sam68 (KHDRBS1)) | composite z-score [7] | composite z-score [8] | composite z-score [9] | composite z-score [10] | composite z-score [11] | composite z-score [12] | composite z-score [13] | composite z-score [14] | z-score [15] | composite z-score (Lefty1) | composite z-score [16] | z-score [17]
1 | COCCOC(=O)N1C(=O)[C@@]2(c3cc(C#CCNC(N)=O)ccc31)[C@H](C(=O)NC[C@H](O)c1ccccc1)[C@H]1C(=O)O[C@H](c3ccccc3)[C@H](c3ccccc3)N1[C@@H]2c1ccc(O)cc1 | 0.348 | 0.239 (inactive) | -0.0044 | -0.104 | 0.0718 | 1.14 | 1.01 | 0.928 | -0.474 | 1.02 | 0.95 | 0.502 | 0.492 | 0.651 | 1.35 | 0.674 | -0.175 | 0.16 | 0.436 | -1.48 (inactive)
2 | C=CCN1C(=O)[C@]2(O[C@H](CCn3cc([C@H](O)c4ccccc4)nn3)[C@@H]([Si](C)(C)c3ccc(OC)cc3)[C@@H]2C)c2cc(N3CCOC3=O)ccc21 | 0.318 | 0.2 (inactive) | -0.272 | -0.201 | 0.521 | 0.8 | 0.0004 | 0.745 | -0.526 | 0.804 | 1.13 | 1.13 | 0.783 | 0.811 | -0.447 | -0.408 | 1.89 | -0.351 | 0.514 | -0.678 (inactive)
3 | COc1c(C)cc(-c2cc3c(c(CCc4ccccc4)n2)[Si](C(C)C)(C(C)C)OC3)cc1C | -0.296 | 0.0537 (inactive) | 0.0179 | 0.0049 | 0.2 | 0.614 | 0.427 | 1.07 | 0.0922 | -0.17 | -0.611 | 0.654 | 0.158 | -0.074 | 0.483 | 0.0057 | 2.24 | 0.251 | -0.442 | -0.374 (inactive)
4 | CC(C)(C)OC(=O)CC[C@]1(C(=O)NCc2ccccc2)COC(c2ccc(OCCCO)cc2)=N1 | 0.875 | 0.603 (inactive) | 0.0128 | 0.0377 | 0.673 | 2.41 | 1.49 | 1.25 | -1.45 | 0.255 | -0.518 | 1.25 | 0.444 | 0.694 | -0.0444 | -1.04 | 0.695 | -0.986 | 1.33 | -0.714 (inactive)
5 | C[N+](C)(C)CCCC[C@@H]1NC(=O)[C@H]2C[C@@H](C(=O)NCCCCCN)[C@@H](c3cccc(OCCO)c3)N2C1=O | 0.913 | 0.268 (inactive) | 0.23 | -0.0633 | 0.801 | 2.41 | 1.34 | 0.965 | -0.0742 | 1.13 | 2.45 | 1.07 | 0.535 | 0.789 | 1.19 | 0.327 | -0.102 | 0.17 | 1.1 | -0.714 (inactive)
